CYP2C9 activ – increases human cytochrome P450 2C9 activity; P11712; actives 1.4% (n = 96,000); AID 1024; activation factor at 5 µM; recombinant CYP2C9, luciferin-H conversion, luminescence; stronger effect = higher value; factor 1 = untreated enzyme, 0 = blocked;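 active = activation factor of 2 or more for CYP2C9 at a 5 µM dose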
CYP2C19 activ – increases human CYP2C19 enzyme activity; AID 1025; 96,000 tested, under 10 active; recombinant CYP2C19, luciferin-H EGE luminescence; stronger effect = higher value; 0 = fully inhibited enzyme, 1 = untreated enzyme; activation factor at 5 µM; P33261;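 active = activation factor of at least 2 at 5 µM in the primary screen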
Target sequence (P33261 whole entry, looked up): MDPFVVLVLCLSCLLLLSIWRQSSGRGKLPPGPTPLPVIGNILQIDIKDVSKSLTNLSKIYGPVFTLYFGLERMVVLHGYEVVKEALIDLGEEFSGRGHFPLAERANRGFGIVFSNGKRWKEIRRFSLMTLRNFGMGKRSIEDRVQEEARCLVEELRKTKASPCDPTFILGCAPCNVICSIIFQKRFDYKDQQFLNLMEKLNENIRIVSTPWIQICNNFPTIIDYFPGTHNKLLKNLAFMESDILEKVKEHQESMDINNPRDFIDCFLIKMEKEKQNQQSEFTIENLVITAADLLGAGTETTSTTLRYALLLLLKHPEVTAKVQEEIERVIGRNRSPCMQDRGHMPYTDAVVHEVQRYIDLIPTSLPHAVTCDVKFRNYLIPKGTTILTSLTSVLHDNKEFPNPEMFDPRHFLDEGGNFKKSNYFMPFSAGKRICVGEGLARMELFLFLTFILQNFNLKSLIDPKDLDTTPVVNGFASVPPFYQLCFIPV
Cav32 inh – inhibitors of human Cav3.2 T-type calcium channel; AID 449739; B-score at 10 µM; actives 4% (n = 100,000); Cav3.2-expressing cells, Fluo-4 calcium fluorescence FDSS; stronger effect = lower value; O95180;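 active = single-dose well whose peak fluorescence ratio is a statistical outlier from its plate by either plate-standardised score or position-corrected B-score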
CYP2C9 inhib – inhibitors of human CYP2C9; P11712; CYP2C9 Supersomes, luciferin-H conversion, luminescence; actives 20% (n = 96,000); inhibition, % at 5 µM; AID 777;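 active = blocking of liver enzyme CYP2C9 beyond about 50% at 5 µM, limit read from the data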
CYP2C19 inh – inhibitors of human CYP2C19; CYP2C19 Supersomes, luciferin-H EGE luminescence, 30 min; inhibition, % at 5 µM; actives 21% (n = 96,000); AID 778;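 active = CYP2C19 inhibition above a set limit at 5 µM in the primary screen, cut at about 50% in these data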
Large screens that a line does not name were inactive. The list is not random: actives were taken first. Their share in the collection is about 27%.

CCOC(=O)N1CCC(N2Cc3cccc(C(=O)NCC4CCN(CC(C)C)C4)c3C2=O)CC1 (stereo unspecified)	CYP2C9 inhib 96, CYP2C19 inh 86
COc1ccc(NC(=S)N2CCN(C/C=C/c3ccccc3)CC2)cc1OC	none
CCN(CC)c1cccc(OCC(=O)N(C)CCC#N)c1	none
Nc1ccc2c(c1)N1CCN=C1S2	none
CCn1c(SCc2ccc(C(=O)Nc3nccs3)cc2)nnc1-c1ccc(NC(C)=O)cc1	CYP2C9 inhib 85
CCCn1nnnc1SCC(=O)Nc1ccc(F)cc1	CYP2C19 inh 96
Cc1noc(C)c1S(=O)(=O)N(CC(=O)N1CCn2c1nc1ccccc12)c1ccc(C(C)C)cc1	CYP2C9 inhib 87, CYP2C19 inh 58
CC(Nc1ccc(Br)cc1)C(=O)N/N=C/c1ccccc1OCc1ccccc1 (stereo unspecified)	CYP2C9 inhib 95, CYP2C19 inh 89
C#CCOCCOCCOCCNc1nc(N2CCN(C(=O)C([C@@H](C)CC)n3cc(C(N)CC(C)C)nn3)CC2)nc(N2CCN(C(=O)[C@H](CCCCN)n3cc(C(N)COC(=O)C(F)(F)F)nn3)CC2)n1 (stereo partly specified)	none (no result: CYP2C9 activ, CYP2C19 activ, CYP2C9 inhib, CYP2C19 inh)
COc1ccc(CC(=O)OCC(=O)NC(=O)NC(C)C)cc1	none
CCCc1cc(SCC(=O)Nc2c(C)n(C)n(-c3ccccc3)c2=O)n2c(nc3ccccc32)c1C#N	none
Oc1cccc(C=NCc2ccccc2)c1	none
Cc1nonc1OCCNC(=O)C12CC3CC(CC(C3)C1)C2	none
O=C(c1cccc(F)c1)N1CCN(S(=O)(=O)c2ccccc2)CC1	CYP2C19 inh 75.5
CCCc1nc2ccccc2n1CCOC	none
O=Cc1cn(CC(=O)N2CCOCC2)c2ccccc12	none (no result: CYP2C9 activ, CYP2C19 activ, CYP2C9 inhib, CYP2C19 inh)
COc1cc(NC(=O)c2ccnnc2)cc(C(=O)Nc2cccc(C(F)(F)F)c2)c1	none (no result: CYP2C9 activ, CYP2C19 activ, CYP2C9 inhib, CYP2C19 inh)
Cc1c(O)c(=O)ccn1C	none (no result: CYP2C9 activ, CYP2C19 activ, CYP2C9 inhib, CYP2C19 inh)
CCC(C)(C)NC(=O)C(c1cccnc1)N(CCOC)C(=O)Cn1nnc2ccccc21 (stereo unspecified)	none
O=C(CSCc1ccccc1)Nc1ccc2c(c1)OCO2	none (no result: CYP2C9 activ, CYP2C19 activ, CYP2C9 inhib, CYP2C19 inh)
Cc1ccn2c(C(=O)CSc3ccc(Cl)cc3)c(C)nc2c1	none (no result: Cav32 inh)
N#C/C(=N\Nc1cccc(Cl)c1)C(=O)c1ccccc1	Cav32 inh -9.16, CYP2C9 inhib 63.0
COC(=O)c1cc(NS(=O)(=O)c2ccc(OC)c(OC)c2)ccc1Cl	CYP2C9 inhib 80, CYP2C19 inh 100
COc1ccccc1N1CCN(S(C)(=O)=O)CC1	none
NNC(=O)COc1ncn(-c2ccccc2)n1	none
CCc1ccc(NC(=O)CSc2nnc(Cc3cccn3C)n2-c2ccc(F)cc2)cc1	Cav32 inh -4.15, CYP2C9 inhib 75.8
COc1cc(C2CC(=O)N3CN(Cc4ccco4)CSC3=C2C#N)ccc1OCc1ccccc1 (stereo unspecified)	CYP2C9 inhib 83
Cc1cc(=O)[nH]c(SCc2cccc(Br)c2)n1	CYP2C9 inhib 74
Clc1ccccc1-c1nn2c(-c3ccncc3)nnc2s1	CYP2C9 inhib 74.4, CYP2C19 inh 78.5
CCOC(=O)C1CCCN(c2cc(C)nc3cc(-c4ccc(F)cc4)nn23)C1 (stereo unspecified)	CYP2C9 inhib 66.9
Cc1ccc(NC(=O)CCC(=O)OC(C(=O)c2ccc(C)c(C)c2)c2ccccc2)c(C)c1 (stereo unspecified)	none
COc1ccc(OC(=O)c2ccncc2)cc1	CYP2C9 inhib 57, CYP2C19 inh 77
N#CCCn1c(SCC(=O)c2c[nH]c3ccccc23)nc2ccccc21	CYP2C19 inh 70
CC(C)N1C(=O)CC2(CC[N+](C)(CCOC(=O)C(c3ccccc3)c3ccccc3)CC2)C1=O (stereo unspecified)	none
COc1ccc(S(=O)(=O)Nc2ccccc2C(F)(F)F)cc1	CYP2C19 inh 78.2
O=C(CSc1ncn[nH]1)Nc1nc(-c2ccccc2)ns1	CYP2C9 inhib 79, CYP2C19 inh 78
CCOC(=O)CCSc1nc(C)cc(C(F)(F)F)c1C#N	CYP2C19 inh 60.9
O=C(Cc1c(F)cccc1Cl)Nc1ccncc1	CYP2C9 inhib 70.6, CYP2C19 inh 81.5
COc1cccc(C(=O)Nc2cc(NC(=O)c3ccco3)ccc2OC)c1	none
Cc1ccc(-n2c(=O)[nH]cc(C(=O)Nc3ccc4c(c3)OCO4)c2=O)cc1C	none
O=C(CSc1nnnn1-c1cccc2ccccc12)N1CCOCC1	CYP2C9 activ 2.9
CN(C(=O)c1cc2sccc2n1C)C1CCCCC1	CYP2C19 inh 74
Cc1ccc(O)c(-c2cc(C(F)(F)C(F)F)[nH]n2)c1	CYP2C9 inhib 83, CYP2C19 inh 84
O=C(CSc1nnnn1-c1ccccc1)N1CCCc2ccccc21	CYP2C9 inhib 58, CYP2C19 inh 80
O=C(NCC(c1cccnc1)N1CCN(c2ccc(F)cc2)CC1)c1ccco1 (stereo unspecified)	none (no result: CYP2C9 activ, CYP2C19 activ, CYP2C9 inhib, CYP2C19 inh)
O=S(=O)(NCCc1ccccc1)c1cccc(S(=O)(=O)N2CCOCC2)c1	CYP2C9 inhib 61, CYP2C19 inh 89
O=S(=O)(Nc1nc2ccc(S(=O)(=O)N3CCCCC3)cc2s1)c1ccccc1	CYP2C9 inhib 99.3
Cc1cc(C(=O)OCC(=O)Nc2ncc(C(F)(F)F)cc2Cl)c(C)o1	none (no result: Cav32 inh)
N#CC1=C(N)C(C#N)(C#N)C(c2cccnc2)C2CCCC=C12 (stereo unspecified)	none
CCOC(=O)N1CC=C2C(C#N)=C(N)C(C#N)(C#N)[C@H](c3ccc(OC(C)C)c(OCC)c3)[C@H]2C1	CYP2C9 inhib 74
O=C1CC(c2cc3c(cc2Br)OCO3)C2=C(CCCC2=O)N1 (stereo unspecified)	none (no result: Cav32 inh)
CS(=O)(=O)N1CCN(c2c(Cl)cccc2[N+](=O)[O-])CC1	none
Cc1cc(NC(=O)CCSc2nc(-c3ccco3)cc(C(F)(F)F)n2)n(-c2ccccc2)n1	none (no result: CYP2C9 activ, CYP2C19 activ, CYP2C9 inhib, CYP2C19 inh)
Cc1ccc(/C=C2\Sc3ccccc3C2=O)s1	CYP2C9 inhib 75, CYP2C19 inh 94
CCCCC(=O)Nc1ccc(NC(=O)c2ccccc2OC)cn1	CYP2C9 activ 3.5, CYP2C19 inh 78
CC1CCN(C(=S)c2ccc3c(c2)OCO3)CC1	CYP2C19 inh 99
Clc1ccccc1CSc1snnc1-c1ccccc1	none
CCOC(=O)c1[nH]c(C)c(C(=O)NCCc2ccc(OC)cc2)c1C	CYP2C9 inhib 72
COc1ccc(-c2cc(C(=O)N3CCN(C(c4ccccc4)c4ccccc4)CC3)no2)cc1OC	Cav32 inh -6.3
Cc1cc(C)cc(NC(=S)NCC2CCCO2)c1 (stereo unspecified)	CYP2C9 activ 2.1
COc1nc(NS(=O)(=O)c2ccc(C)cc2)nc(C)c1Cl	CYP2C9 inhib 71, CYP2C19 inh 68
CC(C)NC(=S)NN(c1ccccc1)c1ccccc1	CYP2C9 inhib 51, CYP2C19 inh 62
CC(C)C(=O)NCCc1nc2ccccc2n1C	none
O=C(O)c1cc(C2CC2)nc2ccccc12	none (no result: CYP2C9 activ, CYP2C19 activ, CYP2C9 inhib, CYP2C19 inh)
Cc1ccc(N2C(=O)[C@@H]3C(c4ccc(F)cc4)=NO[C@@H]3C2=O)cc1	none
Cc1ccc(SCC2(O)CCN(S(=O)(=O)c3ccc(Cl)cc3)CC2)cc1	Cav32 inh -6.15 (no result: CYP2C9 activ, CYP2C19 activ, CYP2C9 inhib, CYP2C19 inh)
O=C(c1ccco1)N(CCCN1CCOCC1)c1nc(-c2ccc(F)cc2)cs1	CYP2C9 inhib 67
N#CCCN1CCN(S(=O)(=O)c2ccc(S(=O)(=O)NC3CCCC3)cc2)CC1	none
O=C(NCCc1ccc(Cl)cc1)C1CCN(c2cnccn2)CC1	CYP2C9 inhib 66, CYP2C19 inh 52
Cc1cc(C)n(Cc2ccc(Cl)c(Cl)c2)c(=O)c1S(=O)(=O)c1ccccc1	none (no result: Cav32 inh)
